According to PubChem BioAssay (EPA / NIEHS):
Inconclusive results are not listed. The source made the active and inactive calls. Rule for the calls: active = hit-call score of the fitted dose curve at least 0.9, where 1 is the maximum; inconclusive = response in the unintended direction; inactive = score below 0.9.

These compounds were tested on sulfotransferase (SULT2A), SULT2A1 (gene 6822) (assay: CLD_SULT2A_24hr: CellzDirect (CLD) Gene Expression Assay for sulfotransferase (SULT2A) at 24 hours (AID 2283694)).
Description: CLD_24hr is a cell-based, multiplexed-readout assay that uses hepatocyte, a human liver primary cell, with measurements taken at 24 hours after chemical dosing in a 96-well plate.CLD_SULT2A_24hr is one of 16 assay component(s) measured or calculated from the CLD_24hr assay. It is designed to make measurements of mRNA induction, a form of inducible reporter, as detected with chemiluminescence signals by Quantitative Nuclease Protection Assay (qNPA) technology.Data from the assay component CLD_SULT2A_24hr was analyzed at the endpoint, CLD_SULT2A_24hr, in the positive analysis fitting direction relative to DMSO as the negative control and baseline of activity. Using a type of inducible reporter, gain-of-signal activity can be used to understand changes in the reporter gene as they relate to the gene SULT2A1. Furthermore, this assay endpoint can be referred to as a primary readout. To generalize the intended target to other relatable targets, this assay endpoint is annotated to the transferase intended target family, where subfamily is sulfotransferase.
Human hepatocyte cultures were treated daily for two consecutive days with fresh dosing solutions containing appropriate concentrations of the 320 ToxCast chemicals (chemical identities were blinded to CellzDirect and other ToxCast collaborators), vehicle control (0.2% DMSO), and positive control inducers as summarized in Table 1. Due to the large number of treatment groups and chemicals examined, the ToxCast chemicals were divided into two groups (spanning two independent cultures of hepatocytes from separate donor preparations (Hu778: ToxCast plates 1 and 2; Hu776: ToxCast plates 3 and 4). Each preparation of human hepatocyte cultures was treated with respective vehicle control, medium only control, set of six positive controls/reference chemicals for the five hepatic receptor pathways, and a subset of eight of the ToxCast chemicals (indoxacarb, pyrithiobac-sodium, norflurazon, cyhalofop-butyl, methomyl, thiram, acetochlor, and propiconazole). These replicate data, coupled with internal replicates designed within the blinded ToxCast chemical library, provided additional data to evaluate interindividual differences between hepatocyte preparations and their potential impact on chemical profiles.Cell morphology and integrity were evaluated using phase-contrast microscopy as an indicator of hepatocyte cell health (Tyson & Green, 1987). Cultures for each treatment group (i.e., media, vehicle [0.2% DMSO], positive control inducers [multiple concentrations], and the ToxCast chemicals [multiple concentrations]) were observed and cell morphology was assessed relative to vehicle control cultures at each harvest time point (0, 6, 24, or 48 h). […] Images were evaluated at the conclusion of the study to assess changes in cell integrity and account for the effects of chemical exposure on uncharacteristic changes in concentration-dependent gene expression profiles. The results from these determinations of apparent cytotoxicity were annotated (yes/no) alongside the corresponding qNPA data for reference.At the conclusion of each treatment period, hepatocyte cultures (96-well) were washed with 1 volume of HBSS, lysed by addition of 25 ul ArrayPlate lysis buffer (HTG, Tucson, AZ), and 70 ul/well of Denaturation Oil, denatured by incubation at 95C for 10 min, and frozen at approximately -70C until analysis by nuclease protection assay (qNPA) (Roberts et al., 2007). For qNPA analysis, cell lysates were thawed at 50C for approximately 30 min, qNPA probes were added, and samples were incubated at 95C for 10 min to begin the detection process by denaturing the target RNA, dissociating the duplexes and secondary structure hybridization. At the conclusion of the hybridization period, S1 nuclease reagent was added to each sample to digest all nonprotected nucleotides at 50C for 60-90 min. […]
For `CCOC(=O)C(C)Oc1ccc(Oc2nc3ccc(Cl)cc3o2)cc1` (stereo not given), the outcome was “inactive”.
With `CC(C)(C)[C@@H](O)[C@@H](Cc1ccc(Cl)cc1)n1cncn1` the outcome was “inactive”.
With `COCCO` the outcome was “inactive”.
In the case of `CN(C)C(=O)Nc1ccc(Cl)c(Cl)c1`, the outcome is reported as “inactive”.
`Oc1ccc(C(c2ccc(O)cc2)C(Cl)(Cl)Cl)cc1` was tested, and the outcome was “inactive”.
For `CCCCC(CC)COC(=O)c1ccccc1C(=O)O` (stereo not given), the outcome was “inactive”.
For `CCCN(CCC)c1c([N+](=O)[O-])cc(C(F)(F)F)c(N)c1[N+](=O)[O-]`, the outcome was “inactive”.
For `O=C(O)C1(C(=O)Nc2ccc(Cl)cc2Cl)CC1`, the outcome was “inactive”.
In the case of `CCCCOCCOCCOCc1cc2c(cc1CCC)OCO2`, the outcome is reported as “inactive”.
For `CCCCC(CC)CN1C(=O)C2C3C=CC(C3)C2C1=O` (stereo not given), the outcome was “inactive”.
In the case of `CCCCOC(=O)[C@@H](C)Oc1ccc(Oc2ccc(C(F)(F)F)cn2)cc1`, the outcome is reported as “inactive”.
In the case of `CCOC(=O)[C@H](C)Oc1ccc(Oc2nc3ccc(Cl)cc3o2)cc1`, the outcome is reported as “inactive”.
With `CCCCOC(=O)C(C)Oc1ccc(Oc2ccc(C(F)(F)F)cn2)cc1` (stereo not given) the outcome was “inactive”.
`COC(=O)CSc1cc(N=c2sc(=O)n3n2CCCC3)c(F)cc1Cl` was tested, and the outcome was “inactive”.
With `CCCCCCC(C)OC(=O)COc1nc(F)c(Cl)c(N)c1Cl` (stereo not given) the outcome was “inactive”.
In the case of `CCCOC(=O)NCCCN(C)C`, the outcome is reported as “inactive”.
With `c1ccc(Nc2ccccc2)cc1` the outcome was “inactive”.
For `CSC(=O)c1cccc2nnsc12`, the outcome was “inactive”.
`CC(C)(c1ccc(O)cc1)c1ccc(O)cc1` was tested, and the outcome was “inactive”.
`CCOC(=O)C(C)Oc1ccc(Oc2cnc3cc(Cl)ccc3n2)cc1` (stereo not given) was tested, and the outcome was “inactive”.
With `CCOC(=O)NCCOc1ccc(Oc2ccccc2)cc1` the outcome was “inactive”.
With `COC(=O)c1ccccc1C(=O)O` the outcome was “inactive”.
With `OB(O)O` the outcome was “inactive”.
For `COc1c(Cl)ccc(Cl)c1C(=O)O`, the outcome was “inactive”.
For `CCCOC(=O)c1ccc(C(=O)OCCC)nc1`, the outcome was “inactive”.
`CCCN(CCC)C(=O)SCC` was tested, and the outcome was “inactive”.
With `CCCCCOC(=O)COc1cc(N2C(=O)C3=C(CCCC3)C2=O)c(F)cc1Cl` the outcome was “inactive”.
`N#CSCSc1nc2ccccc2s1` was tested, and the outcome was “inactive”.
With `COC(=O)c1cccc(C)c1S(=O)(=O)NC(=O)Nc1nc(OCC(F)(F)F)nc(N(C)C)n1` the outcome was “inactive”.
In the case of `COC(=O)c1ccccc1S(=O)(=O)NC(=O)Nc1nc(OC(F)F)cc(OC(F)F)n1`, the outcome is reported as “inactive”.
In the case of `COC(=O)c1c(Cl)nn(C)c1S(=O)(=O)NC(=O)Nc1nc(OC)cc(OC)n1`, the outcome is reported as “inactive”.
`C#CCOC(=O)[C@@H](C)Oc1ccc(Oc2ncc(Cl)cc2F)cc1` was tested, and the outcome was “inactive”.
With `Cc1nn(C)c(Oc2ccccc2)c1C=NOCc1ccc(C(=O)OC(C)(C)C)cc1` the outcome was “inactive”.
With `O=C(Nc1ccc([N+](=O)[O-])cc1Cl)c1cc(Cl)ccc1O` the outcome was “inactive”.
In the case of `CCC(C)OC(=O)N1CCCCC1CCO` (stereo not given), the outcome is reported as “inactive”.
